We go through 24 compounds from the supplement of paper PMC10127200.

Each structure is given as a SMILES string.

Test in all cases: Euclidean distance of Cell Painting phenotypic profile (signed KS, 77 features) to DMSO centroid (dimensionless distance); 5 or 10 uM (library dependent); higher = stronger phenotypic change vs DMSO (phenoactivity)
Holding throughout (details): 48 h

For one test, the system named is 786-O. In a few lines:
(§1)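 Harmony extracted 77 features from 20X confocal images (9 fields/well) of stained cells, scoring each as a signed Kolmogorov-Smirnov statistic against same-plate vehicle wells. The cells, five cancer lines and a healthy fibroblast line, had received library compounds for 48 h at 10 or 5 uM depending on library, with 0.1% DMSO final. Phenoactivity is the Euclidean distance from each plate-position-corrected, correlation-weighted, top-dose replicate-averaged profile to the median vehicle profile.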

The subject of a further test is A549. In a few lines: as §1
A further test concerns DU145. In a few lines: as §1
The subject of another test is FB. In a few lines:
as §1

In the next test the test system is OVCAR4. In short, it runs like this:
as §1

A further test has as its system HEPG2. In short, it runs like this:
as §1

With `CC(C)c1cnn2c(NCc3ccccc3)cc(NCCCCCCN)nc12`, the Euclidean distance with 786-O amounted to 0.657; in the test on A549, 0.869; in the test with DU145, 0.933; in the test with FB, 0.961; in the test on OVCAR4, 1.08.
For the compound `COC(=O)OCOc1c2n(ccc1=O)N([C@@H]1c3ccccc3SCc3c1ccc(F)c3F)[C@@H]1COCCN1C2=O` [Baloxavir marboxil], the Euclidean distance was determined as 0.818 with 786-O; 1.3 in the test with A549; 1.58 in the test with FB; 0.558 in the test on HEPG2; 0.843 with OVCAR4.
Take `CN(C)Cc1cccc(N/C(=C2\C(=O)Nc3cc(C(N)=O)ccc32)c2ccccc2)c1`: the Euclidean distance with 786-O came out at 1.11; in the test with A549, 1.06; with DU145, 1.33; in the test with FB it was 2.56; in the test with OVCAR4 it was 1.22.
As to `CC/C=C\C/C=C\C/C=C\C/C=C\C/C=C\CCCC(=O)O` [Eicosapentaenoic Acid], the Euclidean distance with 786-O turned out to be 0.992; in the test on A549 it was 1.07; in the test with FB, 0.941; in the test with HEPG2, 0.664; in the test on OVCAR4 it was 1.41.
The corresponding values for `CC1CCC(C(C)C)C(O)C1` (single isomer, unassigned; (-)) [(-)-Menthol] are 0.7, 0.703, 0.797, 0.699 and 0.955.
The corresponding values for `COc1cc(N)cn[n+]1-c1ccccc1` [Amezinium (methylsulfate)] are 1.39, 0.864, 0.801, 0.523 and 1.16.
For `CC1(C)[C@H](C(=O)O)N2C(=O)C[C@H]2S1(=O)=O` [Sulbactam sodium], the Euclidean distance in the test with 786-O was determined as 0.743; in the test on A549, 0.526; in the test with FB, 0.933; in the test on HEPG2, 0.675; in the test on OVCAR4, 0.666.
As to `COc1ccc(CC(C)NCC(O)c2ccc(O)c(NC=O)c2)cc1` (stereo not given) [Formoterol Hemifumarate], the Euclidean distance is 1.29 with 786-O; 0.672 in the test on A549; 0.886 in the test with FB; 1.15 in the test with HEPG2; 1.94 in the test with OVCAR4.
The corresponding values for `CC(C)(C)CC(C)(C)c1ccc(O)c(Cc2ccc(Cl)cc2Cl)c1` [Clofoctol] are 1.64, 1.84, 1.21, 0.886 and 1.7.
The corresponding values for `Cc1cc2c(C(N)=O)cccc2n1-c1nc2c(c(NCc3ccccc3)n1)COCC2` are 6.05, 2.9, 7.18, 4.68 and 3.98.
As for `CC[C@H](C)[C@H](N)C1=N[C@H](C(=O)N[C@@H](CC(C)C)C(=O)N[C@H](CCC(=O)[O-])C(=O)N[C@H](C(=O)N[C@H]2CCCCNC(=O)[C@H](CC(N)=O)NC(=O)[C@@H](CC(=O)[O-])NC(=O)[C@H](Cc3cnc[nH]3)NC(=O)[C@@H](Cc3ccccc3)NC(=O)[C@H]([C@@H](C)CC)NC(=O)[C@@H](CCCN)NC2=O)[C@@H](C)CC)CS1.[Zn+2]` [Bacitracin Zinc], the Euclidean distance with 786-O was 0.919; with A549, 0.811; with FB, 0.932; in the test with HEPG2, 1.77; in the test on OVCAR4, 1.44.
With `COCCOc1ccc2c(c1)ncn2-c1ccc2cccc(N3CCC(N)CC3)c2n1`, the Euclidean distance came out at 2.57 in the test on 786-O; 3.24 with A549; 3.51 in the test on DU145; 3.61 with FB; 3.88 in the test on OVCAR4.
Turning to `CCC1(c2ccccc2)C(=O)NCNC1=O` [Primidone], the Euclidean distance was 1.2 with 786-O; 0.708 with A549; 1.19 in the test with FB; 0.442 with HEPG2; 2.2 with OVCAR4.
The corresponding values for `CN[C@@H]1CCc2[nH]c3ccc(C(N)=O)cc3c2C1` [Frovatriptan Succinate] are 1.33, 0.718, 0.896, 0.505 and 1.29.
On to `O=C1N=C(O)NC1(c1ccccc1)c1ccccc1` [Phenytoin Sodium], for which the Euclidean distance in the test with 786-O turned out to be 0.861; with A549 it was 0.644; with FB, 0.99; in the test with HEPG2 it was 0.976; in the test on OVCAR4, 0.588.
Regarding `CC(C)(C)[C@@H]1NC(=O)O[C@@H]2CCC[C@H]2OC/C=C/C(F)(F)c2nc3ccccc3nc2O[C@@H]2C[C@@H](C(=O)N[C@]3(C(=O)NS(=O)(=O)C4(C)CC4)C[C@H]3C(F)F)N(C2)C1=O` [Glecaprevir], the Euclidean distance was 1.01 in the test on 786-O; 1.22 in the test with A549; 0.806 in the test with FB; 0.687 in the test with HEPG2; 0.812 with OVCAR4.
The corresponding values for `O=c1c(-c2ccc(O)cc2)coc2c([C@@H]3O[C@H](CO)[C@@H](O)[C@H](O)[C@H]3O)c(O)ccc12` [Puerarin] are 0.929, 0.728, 0.661, 0.584 and 1.35.
`CNC(=O)c1c(C)oc2cc(Oc3ncnc4cc(OC)c(OC)cc34)ccc12` [Fruquintinib]: the Euclidean distance with 786-O was determined as 1.24; in the test with A549, 1.24; in the test on FB it was 2.06; in the test with HEPG2 it was 0.855; with OVCAR4 it was 1.44.
`C=CC(=O)N1CC/C(=C\c2ccc(F)c([N+](=O)[O-])c2)C(=O)/C(=C/c2ccc(F)c([N+](=O)[O-])c2)C1`: the Euclidean distance with 786-O was found to be 6.18; in the test on A549 it was 5.03; in the test on FB it was 5.74; with HEPG2, 5.06; in the test on OVCAR4 it was 6.21.
The corresponding values for `CCCCC1(COC(=O)CCC(=O)O)C(=O)N(c2ccccc2)N(c2ccccc2)C1=O` [Suxibuzone] are 0.771, 0.893, 1.12, 0.518 and 1.57.
Take `CC1(C)S[C@@H]2[C@H](NC(=O)C(C(=O)O)c3ccccc3)C(=O)N2[C@H]1C(=O)O` (stereo not given in full) [Carbenicillin disodium]: the Euclidean distance was 1.39 in the test on 786-O; 1.07 with A549; 0.969 in the test on FB; 0.836 in the test with HEPG2; 1.76 in the test with OVCAR4.
The corresponding values for `CC(C)(C)c1ccc(C(=O)CCCN2CCC(OC(c3ccccc3)c3ccccc3)CC2)cc1` [Ebastine] are 1.64, 1.24, 1.83, 0.905 and 1.22.
The corresponding values for `O=c1[nH]nc2c3c(cccc13)N=C(CN1Cc3ccccc3C1)N2` are 0.985, 1.29, 1.31, 2.35 and 1.42.
Take `O=c1c(O)c(-c2ccc(O)cc2O)oc2cc(O)cc(O)c12` [Morin Hydrate]: the Euclidean distance in the test with 786-O came to 0.826; in the test with A549, 0.616; in the test on FB, 0.68; in the test with HEPG2 it was 0.312; in the test on OVCAR4, 1.06.
